PubChem BioAssay (EPA / NIEHS)
Values joined by “and” are separate entries in the source; they are usually repeats but may differ in a detail not shown here. Identical values can stand only once. Where a structure was tested more than once in an assay, its records may differ in their call. Active and inactive are the calls of the source. How the source made its calls: active means hit-call score of the fitted dose curve at least 0.9, where 1 is the maximum; inactive means score below 0.9.

Experiments:
[1] = CEETOX_H295R_DOC: CeeTox H295R High-throughput Steroidogenesis Assay for DOC (AID 2283439); conditions: actives raise or lower the signal
Procedure, shortened: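 Readout: 11-deoxycorticosterone in culture medium by reverse-phase C18 HPLC with ESI+ tandem MS after MTBE extraction. Cells: H295R, forskolin-primed (10 uM, 48 h), chemical-treated 48 h; DMSO 0.1% final. Activity fitted bidirectionally versus DMSO.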

[2] = CEETOX_H295R_ESTRADIOL: CeeTox H295R High-throughput Steroidogenesis Assay for Estradiol (AID 2283440); conditions: actives raise or lower the signal;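 further: estradiol secreted into medium quantified by LC-MS/MS after dansyl derivatisation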
Procedure, shortened: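 H295R, 48 h forskolin (10 uM) prestim → 48 h compound, 0.1% DMSO final. Estradiol in medium: MTBE extraction, dansyl chloride derivatization, LC-MS/MS. Fit bidirectional vs DMSO baseline; MTT viability in same wells.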

[3] = CEETOX_H295R_ESTRONE: CeeTox H295R High-throughput Steroidogenesis Assay for Estrone (AID 2283441); conditions: actives raise or lower the signal;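 further: estrone secreted into medium measured by LC-MS/MS after dansyl derivatization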;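 on AC50: human adrenal H295R cells prestimulated with forskolin for two days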
Procedure, shortened: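 H295R cells prestimulated 48 h with 10 uM forskolin, then exposed 48 h to chemicals in 0.1% DMSO final; estrone in medium extracted with MTBE, dansyl-derivatized, quantified by HPLC-MS/MS; bidirectional fitting versus DMSO, viability by MTT.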

[4] = CEETOX_H295R_PROG: CeeTox H295R High-throughput Steroidogenesis Assay for Progesterone (PROG) (AID 2283442); conditions: actives raise or lower the signal;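 on AC50: human H295R adrenal cells primed with 10 µM forskolin before dosing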
Procedure, shortened: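 Progesterone read-out: HPLC-MS/MS on MTBE extracts of conditioned medium after 48 h chemical exposure of forskolin-primed (10 uM, 48 h) H295R cells. Gain or loss of signal was fitted relative to DMSO baseline.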

[5] = read-out: Tumor necrosis factor receptor superfamily member 6 (Homo sapiens) (UniProt P25445); test: LTEA_HepaRG_FAS: Life Technologies and Expression Analysis (LTEA) Assay for Fas cell surface death receptor (FAS) using HepaRG (AID 2283447); conditions: mRNA level, 48 h; actives raise or lower the signal
Procedure, shortened: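 FAS transcript level was measured by TaqMan qRT-PCR against three housekeeping genes after 48 h chemical exposure. Cells were HepaRG, 0.5% DMSO vehicle, with a top concentration of 100 uM and half-log dilutions over eight points, in duplicate.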

[6] = read-out: Fatty acid synthase (Homo sapiens) (UniProt P49327); test: LTEA_HepaRG_FASN: Life Technologies and Expression Analysis (LTEA) Assay for Fatty Acid Synthase (FASN) using HepaRG (AID 2283448); conditions: mRNA level, 48 h; actives raise or lower the signal;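 on AC50: differentiated human HepaRG liver cells in serum-free induction medium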
Procedure, shortened: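 FASN expression changes, up or down relative to 0.5% DMSO, were measured by qRT-PCR in human HepaRG cells after 48 h treatment with chemicals at eight concentrations (half-log steps from 100 uM).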

[7] = read-out: Cyclin D2 (CCND2), CCND2 (gene 894); test: LTEA_HepaRG_CCND2: Life Technologies and Expression Analysis (LTEA) Assay for Cyclin D2 (CCND2) using HepaRG (AID 2283449); conditions: mRNA level, 48 h; actives raise or lower the signal
Procedure, shortened: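 Read-out is CCND2 mRNA level measured by qRT-PCR in human HepaRG liver cells and normalised to three housekeeping genes. Chemicals were applied for 48 h at up to 100 uM, with gain or loss fitted relative to 0.5% DMSO.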

[8] = read-out: Cyclin Dependent Kinase Inhibitor 1A (CDKN1A), CDKN1A (gene 1026); test: LTEA_HepaRG_CDKN1A: Life Technologies and Expression Analysis (LTEA) Assay for Cyclin Dependent Kinase Inhibitor 1A (CDKN1A) using HepaRG (AID 2283450); conditions: mRNA level, 48 h; actives raise or lower the signal
Procedure, shortened: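 HepaRG, 48 h dosing, 8-pt half-log series from 100 uM top, 0.5% DMSO vehicle, duplicates. Readout: TaqMan qRT-PCR of CDKN1A transcript, housekeeping-normalized (ACTB, GAPDH, POLR2A). Up/down curve fit relative to DMSO.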

[9] = read-out: Cyclin D1 (CCND1), CCND1 (gene 595); test: LTEA_HepaRG_CCND1: Life Technologies and Expression Analysis (LTEA) Assay for Cyclin D1 (CCND1) using HepaRG (AID 2283451); conditions: mRNA level, 48 h; actives raise or lower the signal;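 on AC50: differentiated human HepaRG liver cells in serum-free induction medium; TaqMan qRT-PCR transcript level normalised to ACTB GAPDH and POLR2A housekeeping genes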
Procedure, shortened: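 qRT-PCR (Fluidigm 96.96 array) read-out of transcript level, housekeeping-normalized (ACTB/GAPDH/POLR2A). HepaRG cells, 48 h chemical exposure, 8-point half-log series from 100 uM, 0.5% DMSO vehicle; gain or loss relative to DMSO baseline.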

[10] = read-out: catalase (CAT), CAT (gene 847); test: LTEA_HepaRG_CAT: Life Technologies and Expression Analysis (LTEA) Assay for catalase (CAT) using HepaRG (AID 2283452); conditions: mRNA level, 48 h; actives raise or lower the signal
Procedure, shortened: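 Expression of CAT was quantified by TaqMan qRT-PCR with ACTB/GAPDH/POLR2A normalization after 48 h chemical exposure of HepaRG. Eight-point half-log series, top 100 uM, in 0.5% DMSO; gain or loss fitted against vehicle.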

Measured: AC50

Fatty acid synthase (Homo sapiens), sequence (P49327 whole entry, looked up): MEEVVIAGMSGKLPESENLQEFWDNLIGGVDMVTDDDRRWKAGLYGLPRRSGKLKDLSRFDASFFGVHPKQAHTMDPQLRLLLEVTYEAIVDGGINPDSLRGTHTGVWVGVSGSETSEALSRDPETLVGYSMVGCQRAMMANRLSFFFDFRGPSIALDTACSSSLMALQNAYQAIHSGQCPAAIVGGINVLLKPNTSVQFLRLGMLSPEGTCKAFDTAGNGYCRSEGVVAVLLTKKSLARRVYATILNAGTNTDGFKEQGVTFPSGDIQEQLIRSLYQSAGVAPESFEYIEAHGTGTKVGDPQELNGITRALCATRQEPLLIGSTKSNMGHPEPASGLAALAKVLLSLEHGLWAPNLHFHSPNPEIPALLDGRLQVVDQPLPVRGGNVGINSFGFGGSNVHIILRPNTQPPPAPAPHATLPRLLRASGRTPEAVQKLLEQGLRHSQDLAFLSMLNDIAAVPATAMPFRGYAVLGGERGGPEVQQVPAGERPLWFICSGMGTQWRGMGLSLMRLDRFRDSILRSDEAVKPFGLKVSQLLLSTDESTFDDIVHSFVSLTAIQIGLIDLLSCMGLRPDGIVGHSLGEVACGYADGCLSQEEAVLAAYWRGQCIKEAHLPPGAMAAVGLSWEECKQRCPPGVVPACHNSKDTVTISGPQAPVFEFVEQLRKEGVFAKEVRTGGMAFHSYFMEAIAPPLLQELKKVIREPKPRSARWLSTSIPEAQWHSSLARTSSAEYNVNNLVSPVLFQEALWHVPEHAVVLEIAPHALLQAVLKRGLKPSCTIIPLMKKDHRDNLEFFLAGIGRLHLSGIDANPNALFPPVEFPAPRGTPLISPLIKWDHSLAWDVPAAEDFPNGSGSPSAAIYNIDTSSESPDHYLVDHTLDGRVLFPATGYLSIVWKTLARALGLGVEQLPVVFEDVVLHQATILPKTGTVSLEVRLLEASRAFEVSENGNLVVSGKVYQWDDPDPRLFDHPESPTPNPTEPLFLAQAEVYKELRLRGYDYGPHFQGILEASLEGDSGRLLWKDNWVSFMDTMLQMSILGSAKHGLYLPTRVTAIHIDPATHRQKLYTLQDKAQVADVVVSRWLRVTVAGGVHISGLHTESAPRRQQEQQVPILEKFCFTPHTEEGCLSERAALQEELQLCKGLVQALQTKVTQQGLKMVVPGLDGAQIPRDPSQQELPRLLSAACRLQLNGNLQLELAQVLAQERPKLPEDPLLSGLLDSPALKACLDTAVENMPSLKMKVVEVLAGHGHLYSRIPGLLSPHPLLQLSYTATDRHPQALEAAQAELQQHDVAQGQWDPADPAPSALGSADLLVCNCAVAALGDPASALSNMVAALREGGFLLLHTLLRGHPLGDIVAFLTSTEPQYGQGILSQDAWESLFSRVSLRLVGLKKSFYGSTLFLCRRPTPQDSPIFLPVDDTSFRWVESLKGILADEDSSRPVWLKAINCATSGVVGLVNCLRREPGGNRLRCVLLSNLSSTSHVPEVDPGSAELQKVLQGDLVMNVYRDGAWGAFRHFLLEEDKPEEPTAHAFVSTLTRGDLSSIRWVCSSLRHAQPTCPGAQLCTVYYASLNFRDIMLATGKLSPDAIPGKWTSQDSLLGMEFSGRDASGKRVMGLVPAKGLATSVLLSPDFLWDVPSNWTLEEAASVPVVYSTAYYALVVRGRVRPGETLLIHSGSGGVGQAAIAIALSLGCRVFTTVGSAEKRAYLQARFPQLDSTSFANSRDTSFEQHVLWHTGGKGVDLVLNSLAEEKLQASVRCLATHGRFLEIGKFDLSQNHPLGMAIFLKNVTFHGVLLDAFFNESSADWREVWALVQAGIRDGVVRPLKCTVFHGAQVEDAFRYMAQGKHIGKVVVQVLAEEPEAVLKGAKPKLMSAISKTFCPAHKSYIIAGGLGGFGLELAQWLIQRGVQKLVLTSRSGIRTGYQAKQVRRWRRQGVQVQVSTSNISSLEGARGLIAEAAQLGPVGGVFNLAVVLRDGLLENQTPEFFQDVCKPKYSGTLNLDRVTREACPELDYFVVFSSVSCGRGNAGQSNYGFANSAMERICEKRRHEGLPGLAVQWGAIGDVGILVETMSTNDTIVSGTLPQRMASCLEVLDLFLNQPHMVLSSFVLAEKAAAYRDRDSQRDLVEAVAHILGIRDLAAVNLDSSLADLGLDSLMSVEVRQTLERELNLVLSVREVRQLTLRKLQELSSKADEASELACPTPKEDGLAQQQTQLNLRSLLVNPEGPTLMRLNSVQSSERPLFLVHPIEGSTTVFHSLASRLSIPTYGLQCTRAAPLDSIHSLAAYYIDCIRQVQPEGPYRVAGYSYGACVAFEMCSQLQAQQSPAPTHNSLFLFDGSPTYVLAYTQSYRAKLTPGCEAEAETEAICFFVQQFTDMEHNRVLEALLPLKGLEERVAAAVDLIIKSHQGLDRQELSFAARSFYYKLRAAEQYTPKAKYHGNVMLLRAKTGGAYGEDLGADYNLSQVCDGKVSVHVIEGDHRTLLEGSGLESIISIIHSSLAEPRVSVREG

CC(C)N(C(=O)COc1nnc(C(F)(F)F)s1)c1ccc(F)cc1
not listed: [10]
inactive: all other assays above

O=[N+]([O-])/N=C1\NCCN1Cc1ccc(Cl)nc1
active: [6] 20.6 µM | [8] 12.2 µM
not listed: [10]
inactive: all other assays above

C[C@H]1[C@H](c2ccc(Cl)cc2)SC(=O)N1C(=O)NC1CCCCC1
active: [5] 90.5 µM | [8] 71.6 µM
not listed: [7] | [10]
inactive: all other assays above

O=C(O)COc1ccc(Cl)cc1Cl
not listed: [2] | [3] | [10]
inactive: all other assays above

CCc1ccc(C(=O)NN(C(=O)c2cc(C)cc(C)c2)C(C)(C)C)cc1
not listed: [10]
inactive: all other assays above

CCC(C)Nc1c([N+](=O)[O-])cc(C(C)(C)C)cc1[N+](=O)[O-] (stereo unspecified)
active: [1] 87.1 µM | [4] 88.3 µM
inactive: all other assays above

COP(=S)(OC)Oc1ccc(SC)c(C)c1
not listed: [6]
inactive: all other assays above

Oc1cc(Cl)ccc1Oc1ccc(Cl)cc1Cl
inactive: [1] | [4] | [5] | [6] | [7] | [8] | [9]
active: [6] 69.9 µM | [9] 85.2 µM

CCN(CC)C(=O)SCc1ccc(Cl)cc1
active: [1] 22.6 µM
inactive: [4] | [5] | [6] | [8] | [9]

O=[N+]([O-])c1c(Cl)c(Cl)c(Cl)c(Cl)c1Cl
active: [9] 50 µM
not listed: [10]
inactive: all other assays above

COc1nn(CSP(=S)(OC)OC)c(=O)s1
active: [1] 40.2 µM | [2] 11.5 µM | [3] 21.4 µM | [4] 38.2 µM
inactive: all other assays above

CNC(=O)Oc1ccccc1OC(C)C
not listed: [10]
inactive: all other assays above

CCCN(CCOc1c(Cl)cc(Cl)cc1Cl)C(=O)n1ccnc1
active: [1] 0.0358 µM | [4] 0.211 µM | [6] 77.4 µM | [8] 30.5 µM | [9] 89.8 µM
inactive: [5] | [7]

CC[C@H](C)[C@H]1O[C@]2(C=C[C@@H]1C)C[C@@H]1C[C@@H](C/C=C(\C)[C@@H](O[C@H]3C[C@H](OC)[C@@H](O[C@H]4C[C@H](OC)[C@@H](O)[C@H](C)O4)[C@H](C)O3)[C@@H](C)/C=C/C=C3\CO[C@@H]4[C@H](O)C(C)=C[C@@H](C(=O)O1)[C@]34O)O2 (tested in a mixture with another compound)
active: [6] 11.4 µM | [8] 7.59 µM
inactive: [1] | [4] | [9]

CC(C)(C)C(O)/C(=C\c1ccc(Cl)cc1Cl)n1cncn1 (stereo unspecified)
active: [6] 80.6 µM | [8] 27.5 µM | [9] 82.5 µM
not listed: [10]
inactive: all other assays above

Oc1ccc(Cl)cc1Cc1ccccc1
active: [1] 39.9 µM | [6] 87.9 µM and 74.3 µM and 81.6 µM | [9] 50.5 µM
inactive: [4] | [5] | [7] | [8] | [9]

N#Cc1c(Cl)c(Cl)c(Cl)c(C#N)c1Cl
active: [6] 35.5 µM | [9] 13.5 µM
not listed: [10]
inactive: all other assays above

C#CCN1C(=O)COc2cc(F)c(N3C(=O)C4=C(CCCC4)C3=O)cc21
not listed: [7] | [10]
inactive: all other assays above

CNC(=O)/C=C(\C)OP(=O)(OC)OC
not listed: [10]
inactive: all other assays above

CCC(C)(C)C(=O)OC1=C(c2ccc(Cl)cc2Cl)C(=O)OC12CCCCC2
active: [1] 0.739 µM | [4] 0.593 µM | [6] 15.1 µM
not listed: [10]
inactive: all other assays above

O=C(NC(=O)c1c(F)cccc1F)Nc1ccc(OC(F)(F)C(F)OC(F)(F)F)c(Cl)c1 (stereo unspecified)
active: [6] 8.63 µM
not listed: [10]
inactive: all other assays above

CC1(C)C(C=C(Cl)Cl)C1C(=O)OC(C#N)c1ccc(F)c(Oc2ccccc2)c1 (stereo unspecified)
inactive: all assays above

O=C(O)CCCOc1ccc(Cl)cc1Cl
inactive: [5] | [6] | [7] | [8] | [9]

CCOCN(C(=O)CCl)c1c(C)cccc1CC
active: [6] 90.8 µM
inactive: [5] | [7] | [8] | [9]

N#CN
inactive: [5] | [6] | [7] | [8] | [9] | [10]

Clc1ccccc1-c1nnc(-c2ccccc2Cl)nn1
active: [6] 24.7 µM
not listed: [1] | [7] | [10]
inactive: all other assays above

COP(=O)(OC)OC=C(Cl)Cl
inactive: [5] | [6] | [7] | [8] | [9]

CCC(C)(NC(=O)c1cc(Cl)c(C)c(Cl)c1)C(=O)CCl (stereo unspecified)
active: [5] 92.4 µM | [9] 77.8 µM
inactive: [6] | [7] | [8]

CCCN(CCC)c1c([N+](=O)[O-])cc(C(F)(F)F)cc1[N+](=O)[O-]
inactive: [4] | [5] | [6] | [7] | [8] | [9]

CNC(=O)CSP(=S)(OC)OC
not listed: [1] | [10]
inactive: all other assays above

CCOC1Oc2ccc(OS(C)(=O)=O)cc2C1(C)C (stereo unspecified)
inactive: [5] | [6] | [7]
active: [8] 87.1 µM | [9] 76.1 µM

CNC(=O)Oc1cccc(N=CN(C)C)c1
active: [4] 35.9 µM
not listed: [1] | [10]
inactive: all other assays above

COP(=S)(OC)Oc1ccc([N+](=O)[O-])cc1
active: [4] 9.85 µM
not listed: [1] | [10]
inactive: all other assays above

O=S1OCC2C(CO1)C1(Cl)C(Cl)=C(Cl)C2(Cl)C1(Cl)Cl (stereo unspecified)
active: [8] 79.1 µM
inactive: [5] | [6] | [9]

ClC1C(Cl)C(Cl)C(Cl)C(Cl)C1Cl (stereo unspecified)
inactive: [5] | [6] | [7] | [8] | [9] | [10]

CC(C)(C)C(O)C(Oc1ccc(Cl)cc1)n1cncn1 (stereo unspecified)
active: [6] 32.7 µM and 50 µM and 27.9 µM
inactive: [4] | [5] | [7] | [8] | [9]

CN1CSC(=S)N(C)C1
inactive: [5] | [6] | [7] | [8] | [9]

O=C(Nc1ccccc1)Nc1cnns1
inactive: [5] | [8]
active: [6] 72.7 µM | [9] 74.7 µM

Cc1[nH]c(=O)n(C(C)(C)C)c(=O)c1Cl
active: [6] 68.9 µM
inactive: [5] | [7] | [8] | [9]

CC1(c2ccc(Oc3ccccc3)cc2)OC(=O)N(Nc2ccccc2)C1=O (stereo unspecified)
active: [5] 1.02 µM | [6] 42.4 µM | [8] 9.7 µM | [10] 12.7 µM
inactive: [9]

CC(C)OC(=O)Nc1cccc(Cl)c1
active: [3] 15.6 µM
not listed: [1] | [7] | [10]
inactive: all other assays above

O=S(=O)(O)C(F)(F)C(F)(F)C(F)(F)C(F)(F)C(F)(F)C(F)(F)C(F)(F)C(F)(F)F
inactive: [5] | [7] | [8] | [9]
active: [6] 81.5 µM and 71.8 µM and 73.8 µM | [9] 18.5 µM and 22.3 µM and 12.3 µM

O=C(O)C(F)(F)C(F)(F)C(F)(F)C(F)(F)C(F)(F)C(F)(F)C(F)(F)F
inactive: [5] | [6] | [7] | [8] | [9]

O=C1c2ccccc2C(=O)N1SC(Cl)(Cl)Cl
not listed: [1] | [10]
inactive: all other assays above

OCCOc1ccccc1
inactive: [5] | [6] | [7] | [8] | [9]
